From PubChem BioAssay (NCI)
This is part of a sample that, as a whole, favours compounds with a hit. Of some 83,000 tested, about 20% had one in any assay.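 Each cell line was grown in a 96-well plate and treated with one concentration of compound for 48 hours. Values below 10 were considered active.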 A number with no mark means an inactive call. Activity calls are given as the source filed them.

How the values were obtained:
Test in all cases: NCI-60 one-dose screen, 48 h (100 = growth as untreated, 0 = no growth, -100 = all killed)
SR leukemia = conditions: 10 µM unless noted
RPMI-8226 leukemia = conditions: 10 µM unless noted
OVCAR-8 ovarian = conditions: 10 µM unless noted
OVCAR-5 ovarian = conditions: 10 µM unless noted
OVCAR-4 ovarian = conditions: 10 µM unless noted
SK-OV-3 ovarian = conditions: 10 µM unless noted
IGROV1 ovarian = conditions: 10 µM unless noted
OVCAR-3 ovarian = conditions: 10 µM unless noted
HS 578T breast = conditions: 10 µM
NCI/ADR-RES ovarian = conditions: 10 µM unless noted
BT-549 breast = conditions: 10 µM unless noted
MDA-MB-435 melanoma = conditions: 10 µM unless noted
SW-620 colon = conditions: 10 µM unless noted
MCF7 breast = conditions: 10 µM unless noted
HCT-116 colon = conditions: 10 µM unless noted
HCC-2998 colon = conditions: 10 µM unless noted
KM12 colon = conditions: 10 µM unless noted
T-47D breast = conditions: 10 µM unless noted

Compound	growth (SR leukemia)	growth (RPMI-8226 leukemia)	growth (OVCAR-8 ovarian)	growth (OVCAR-5 ovarian)	growth (OVCAR-4 ovarian)	growth (SK-OV-3 ovarian) [%]	growth (IGROV1 ovarian)	growth (OVCAR-3 ovarian)	growth (HS 578T breast)	growth (NCI/ADR-RES ovarian) [%]	growth (BT-549 breast)	growth (MDA-MB-435 melanoma)	growth (SW-620 colon)	growth (MCF7 breast)	growth (HCT-116 colon)	growth (HCC-2998 colon)	growth (KM12 colon)	growth (T-47D breast)
COc1ccc(/C=c2\c(=O)n(-c3ccccc3)c3nn4c(=O)c(=O)[nH]nc4n23)cc1	108%	110%	109%	146%	107%	113	113%	115%	114%	106	105%	112%	106%	102%	102%	108%	109%	–
COc1cc(C2=NOC(c3cc(OC)c(OC)c(OC)c3)C2)ccc1OCCCCOc1cc2c(cc1OC)C(=O)N1CCC[C@H]1C=N2 (stereo partly drawn)	-24.8% (active)	-27.3% (active)	6.96% (active)	9.04% (active)	-35.6% (active)	10.4	-3.57% (active)	-34.1% (active)	-10.4% (active)	18.4	-96.8% (active)	-74.1% (active)	-31.7% (active)	–	2.63% (active)	–	-24.3% (active)	-11.9% (active)
C#CC[C@@H]1C[C@]2(C)[C@H]3CC=C4[C@H]5CC(C)(C)CC[C@]5(C(=O)NCCCCN)CC[C@@]4(C)[C@]3(C)CC[C@H]2C(C)(C)[C@H]1OC(C)=O	0.939% (active)	-10.2% (active)	3.77% (active)	21.7%	50.1%	116	32.8%	49.3%	94.3%	81.7	97.8%	-34.2% (active)	-23.9% (active)	4.27% (active)	-31% (active)	1.58% (active)	6.43% (active)	–
Cc1c(O)c(=O)n(-c2ccccc2)n1C	91.4%	104%	109%	87.2%	111%	105	117%	108%	127%	105	109%	109%	114%	–	109%	97.3%	105%	99.5%
CC(=O)O[C@H]1[C@H](CC#CC#CC[C@@H]2C[C@]3(C)[C@H]4CC=C5[C@H]6[C@@H](C)[C@H](C)CC[C@]6(C(=O)NCCCCCCCCN)CC[C@@]5(C)[C@]4(C)CC[C@H]3C(C)(C)[C@H]2OC(C)=O)C[C@]2(C)[C@H]3CC=C4[C@H]5[C@@H](C)[C@H](C)CC[C@]5(C(=O)NCCCCCCCCN)CC[C@@]4(C)[C@]3(C)CC[C@H]2C1(C)C	123%	95.6%	108%	108%	114%	108	99.1%	100%	110%	98.1	112%	110%	97.8%	105%	97.7%	100%	89.2%	–
O=C(/C=C/c1cn(-c2ccccc2)nc1-c1cccc(Nc2ccnc3cc(Cl)ccc23)c1)c1ccc2c(c1)OCO2	8.67% (active)	59.2%	91.9%	106%	143%	113	96.8%	117%	105%	–	100%	69.6%	95.9%	81.1%	83.8%	102%	94.1%	93.3%
COc1ccc(C(=O)/C=C/c2cn(-c3ccccc3)nc2-c2cccc(Nc3ccnc4cc(Cl)ccc34)c2)cc1	8.4% (active)	66.7%	91.1%	111%	115%	118	105%	110%	88.8%	–	100%	66%	97.8%	85.8%	91.9%	109%	94.9%	97.1%
Cc1nc2ccc(Nc3nc(NCCN4CCOCC4)nc(Nc4ccc(F)cc4)n3)cc2n1Cc1ccccc1	0.147% (active)	3.11% (active)	50.2%	84.1%	98.1%	79	69%	73.7%	40.6%	–	49.9%	52.2%	42.4%	33.6%	27.9%	44.5%	43.4%	53%
CCOC(=O)Nc1ccc2nc(-c3cscn3)[nH]c2c1	23.3%	43.1%	57.8%	85.9%	89.7%	56.5	42.6%	22.8%	64.7%	–	48.6%	-40.5% (active)	19.8%	34%	21.6%	65.7%	34.3%	44.5%
COc1ccc(C2CC(c3cccc(Nc4ccnc5cc(Cl)ccc45)c3)=NN2c2ccc(Cl)cc2)cc1 (stereo not drawn)	69.7%	42.6%	56.6%	84.4%	95.9%	94.7	99.1%	74.2%	90.5%	–	56.7%	30.6%	30.7%	65%	66.3%	7.59% (active)	22.2%	40.6%
COc1cc2c(cc1OC)C(=O)C(Br)CC2 (stereo not drawn)	19.8%	20.6%	33%	73.7%	52.7%	83.2	41.7%	38.9%	88.8%	–	16.1%	20.2%	25.1%	40.9%	7.03% (active)	90.6%	88.9%	36.3%
Nc1nc(N)c2c(n1)NC(c1sc(Cl)nc1Cl)CC(c1ccc3c(c1)OCO3)=N2 (stereo not drawn)	17.1%	27.1%	40.5%	66.3%	86%	17.4	34.2%	10.4%	10.8%	–	27.2%	-9.34% (active)	13.2%	26.2%	20.1%	61.2%	34.2%	39.1%
Cc1cc(C)cc(Nc2cc(C)nc3nc(C(F)(F)F)nn23)c1	29.6%	40%	17.5%	63.3%	37.3%	47.8	21.6%	8.97% (active)	71.7%	–	49%	36.9%	35.2%	-11.7% (active)	19.2%	40.2%	25.7%	29.5%
CSC1=NC(=Nc2c(C)cccc2C)C2(CCC(C(C)(C)C)CC2)N1c1ccc(Cl)cc1 (stereo not drawn)	26%	51.5%	31.6%	72.1%	60%	57.6	55.4%	55.3%	65.9%	–	81.4%	36.5%	28.6%	43%	22.4%	44.3%	39.9%	89.9%
CC(COC(=O)c1ccccc1)N1CC2CCC(C1)O2 (stereo not drawn)	93.2%	99.1%	93.9%	101%	107%	96.1	113%	104%	–	111	105%	98.1%	97.6%	102%	106%	110%	109%	103%
CC(=O)[C@H]1CC[C@H]2[C@@H]3CC[C@H]4CC=CC[C@]4(C)[C@H]3CC[C@]12C	68.9%	65.5%	94.3%	87%	89.9%	101	93.9%	122%	–	98.9	102%	101%	101%	114%	84.8%	97.2%	113%	95.2%
COc1cc(C2CC(c3cccc(Nc4ccnc5cc(Cl)ccc45)c3)=NN2c2ccccc2)cc(OC)c1OC (stereo not drawn)	52.7%	53.1%	69.6%	99.8%	124%	101	76.4%	90.6%	63.6%	–	88.6%	24.4%	37.8%	60.6%	64.8%	91.8%	40.7%	42.9%
